# ELG1 DNA repair – qHTS screen for small molecules that inhibit ELG1-dependent DNA repair in human embryonic kidney (HEK293T) cells expressing luciferase-tagged ELG1; HEK293T ELG1-luciferase reporter, luminescence, 16 h; DNA damage induced by 5-fluorouridine; AID 504467, 2011; Potency, µM (highest dose often 46.1 µM), actives largely listed as inhibitors; actives 2.3% (n = 330,000); further: nearly all actives have a fitted effect of over 55% in size
#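 5-Fluorouridine DNA damage + compound/DMSO, 2,000 cells/well, 16 h, 37 °C/5% CO2. ONE-Glo, 30 min RT, luminescence. Readout = decrease in reporter signal.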
# TDP1 inh – qHTS Assay for Inhibitors of Tyrosyl-DNA Phosphodiesterase (TDP1); Tyrosyl-DNA phosphodiesterase 1 (Homo sapiens), Q9NUW8; recombinant TDP1, AlphaScreen DNA substrate cleavage; Potency, µM (highest dose often 130 µM), actives largely listed as inhibitors; actives 0.28% (n = 350,000); further: nearly all actives have a fitted effect of over 40% in size
# Target sequence (Q9NUW8 whole entry, looked up): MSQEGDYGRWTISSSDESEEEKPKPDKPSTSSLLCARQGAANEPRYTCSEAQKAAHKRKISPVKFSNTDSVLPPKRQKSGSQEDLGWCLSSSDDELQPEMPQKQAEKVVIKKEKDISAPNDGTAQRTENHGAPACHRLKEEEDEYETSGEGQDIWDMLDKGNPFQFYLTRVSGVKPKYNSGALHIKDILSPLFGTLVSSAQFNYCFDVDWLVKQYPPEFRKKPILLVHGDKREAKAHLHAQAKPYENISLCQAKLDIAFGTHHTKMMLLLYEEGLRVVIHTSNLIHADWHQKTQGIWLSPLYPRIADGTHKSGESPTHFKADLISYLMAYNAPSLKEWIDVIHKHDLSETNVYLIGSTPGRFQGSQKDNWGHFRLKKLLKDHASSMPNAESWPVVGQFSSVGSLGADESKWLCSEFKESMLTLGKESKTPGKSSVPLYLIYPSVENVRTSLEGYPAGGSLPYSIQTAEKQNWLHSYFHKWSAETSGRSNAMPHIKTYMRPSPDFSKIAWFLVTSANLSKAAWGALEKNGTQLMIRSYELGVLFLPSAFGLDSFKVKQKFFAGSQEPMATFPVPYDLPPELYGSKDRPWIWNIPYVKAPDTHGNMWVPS
#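 Enzyme-compound mixtures sat 15 min at room temperature, followed by a 5 min reaction with 15 nM final substrate and 10 min with AlphaScreen beads. Recombinant human Tdp1 was used at 1 nM final.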
# TDP1 cell noCPT – qHTS for Inhibitors of human tyrosyl-DNA phosphodiesterase 1 (TDP1): qHTS in cells in absence of CPT | Potency, µM (highest dose often 46.2 µM), actives largely listed as inhibitors | DT40 Tdp1-/- hTDP1 cells, no CPT, ATP luminescence, 48 h | actives 15% (n = 420,000); further: nearly all actives have a fitted effect of over 55% in size
#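 Stably hTDP1-transfected Tdp1-null chicken DT40 cells were treated with library compounds minus camptothecin and grown for at least 48 hr at 37 °C, after which cellular ATP was quantified by luminescence.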
# Giardia kill – Small Molecules that selectively kill Giardia lamblia: qHTS | Giardia lamblia trophozoite viability | activity change, % at 7.66 µM, hits read low | actives 0.15% (n = 340,000) | AID 540267, 2011; in the data active means activity change below about -80%; inconclusive means between about -30% and that limit;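 further: parasites exposed to compound for two days anaerobically before the ATP read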
#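 ATP-content bioluminescence gauges trophozoite survival. Cells (100/well) receive compound and incubate anaerobically for 48 hrs at 37 deg C; detection reagent follows for 15-30 min at room temperature.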
# TDP1 cell CPT – qHTS for Inhibitors of human tyrosyl-DNA phosphodiesterase 1 (TDP1): qHTS in cells in presence of CPT; chicken DT40 Tdp1-/-;hTDP1 cells + 20 nM CPT, ATP luminescence, 48 h; Potency, µM (titrated, usually from 46.2 µM), actives largely listed as inhibitors; actives 12% (n = 420,000); further: nearly all actives have a fitted effect of over 55% in size
#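 Chicken DT40 Tdp1-/- cells complemented with human TDP1, 400 cells/well, exposed to compounds plus 20 nM camptothecin for at least 48 h at 37 C; viability read as ATP content by CellTiter-Glo luminescence.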
# IL1B secr inh – qHTS for Inhibitors of Inflammasome Signaling: IL-1-beta AlphaLISA Primary Screen. THP-1 LPS/ATP IL-1B secretion, AlphaLISA, 16 h; hits give low values. actives 4.7% (n = 360,000). AID 743279, 2014. activity change, % at 57.5 µM; in the data active means activity change below about -50%; inconclusive means mostly about -30% to -49%
#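 Secreted IL-1B measured by AlphaLISA bead assay after 16 h compound exposure of THP-1 cells; compounds (final up to 57.5 uM) added 1 h before LPS (250 ng/mL) and ATP (1.25 mM) stimulation; lower signal means less secretion.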
# Hits are given with their value; . = inactive; ? = inconclusive; / = not tested or not shown; [ ] = dose if it differs, or a comment. In the library only some 19% were active in any assay of this set; here they are far more common. Unless noted, the call rests on the fitted dose curve; in most records, active means well fitted curve in the direction sought with a large enough effect; inconclusive means small, poorly fitted or top-dose-only effect, or another doubt; inactive means no such curve, though single readings can be large; an effect the other way counts as inactive or inconclusive.
SMILES,ELG1 DNA repair,TDP1 inh,TDP1 cell noCPT,Giardia kill,TDP1 cell CPT,IL1B secr inh
O=C(COc1ccccc1Cl)NCC1(N2CCOCC2)CCCCC1,/,.,14.6µM,/,20.6µM,/
Cc1ccccc1N1C(=O)c2ccccc2N2C(=O)c3ccccc3C12 (stereo unspecified),?,.,16.4µM,.,8.2µM,.
COc1ccc(NC(=O)CN(C)C(=O)CCCSc2nc3ccccc3[nH]2)cc1,.,.,.,.,.,.
COc1ccccc1CN1C(=O)C(Cc2ccccc2)ON=C1c1ncccc1C (stereo unspecified),/,/,?,/,?,.
Cn1c(=O)c2cc(NC(=O)NCCc3cccs3)ccc2n1C/C=C/c1ccccc1,/,/,?,/,?,.
CCCCOC(=O)c1ccc(Nc2nnc(-n3nc(C)cc3C)c3ccccc23)cc1,/,.,?,/,?,/
CCN(CC)CCCC(C)n1c(-c2ccccc2)nc2c(NC3CCCCC3)nc(C)nc21 (stereo unspecified),/,.,/,/,/,/
Cc1ccc([C@H]2C[C@H](O)[C@@H](n3cc(-c4ccc(F)cc4)nn3)CN2C(=O)c2cccs2)cc1,/,/,18µM,/,?,.
Cc1cc(=O)[nH]c2nnc(SCc3ccc(Cl)c(Cl)c3)n12,/,.,.,/,.,/
COc1cc([N+](=O)[O-])cc(/C=N/NC(=O)c2cccnc2)c1O,?,.,?,.,?,.
Cc1cc(C(=O)OCC(=O)NCCCN2CCCC2=O)c2ccccc2n1,.,.,.,.,.,.
O=C(NCc1ccccc1)C1CCCN(C(=O)NCc2ccccc2)C1 (stereo unspecified),?,.,.,.,1.5µM,.
O=C(NC(=S)/C(=C1\CCCCCN1)[N+](=O)[O-])c1ccccc1,?,.,.,.,.,.
Cc1ccc(NC(=O)c2cc3ccccc3o2)nc1,?,/,.,.,.,-96
CCCNC(=O)C1(C)CCN1C(=O)c1ccccc1CCc1ccccc1 (stereo unspecified),/,/,?,/,?,.
CCOC(=O)Cc1csc(NC(=O)c2cnc3sc(C)cn3c2=O)n1,?,.,21µM,.,?,.
C=C1CCN([C@@H](CC(C)C)C(=O)NCCC(C)C)S(=O)(=O)c2ccccc21,/,/,23µM,.,?,.
Cc1ccc(OCC(=O)Nc2ccc(C(=O)OCc3cc(=O)n4nc(C5CC5)sc4n3)cc2)cc1,/,.,?,/,.,/
COC(=O)N1C(/C=C/c2ccc3c(c2)OCO3)=Cc2ccccc2C1CC(C)=O (stereo unspecified),/,.[21 µM],/,/,/,/
COc1cccc(NC(=O)CN(C)C(=O)c2ccc(-c3cccc(C(F)(F)F)c3)o2)c1,.,.,?,.,?,.
O=C(c1csnn1)N1CCC2(CCCN(C(c3ccccc3)c3ccccc3)C2)CC1,/,/,?,/,18µM,/
COc1ccc(C(=O)C2CCCN(Cc3cccn3-c3ccccn3)C2)c(OC)c1 (stereo unspecified),?,.,6.51µM,.,8.2µM,-92.8
COc1ccc(C2=NN(C(=O)c3cccs3)C(c3ccc(OC)cc3)C2)cc1 (stereo unspecified),.,.,18.4µM,.,?,?
CCSc1nc(-c2cccs2)nc2ccccc12,.,.,18.4µM,.,14.6µM,.
Cc1ccc(C(OCC(O)CNC(CO)C(O)c2ccc([N+](=O)[O-])cc2)c2ccccc2)cc1 (stereo unspecified),.,/,15µM,.,?,-84
SMILES,ELG1 DNA repair,TDP1 inh,TDP1 cell noCPT,Giardia kill,TDP1 cell CPT,IL1B secr inh
Cc1ccc(-n2nc3c(N4CCCC(C(=O)NCc5ccc(Cl)cc5)C4)nnc(C)c3c2C)cc1 (stereo unspecified),/,.,18.4µM,/,9.2µM,/
OC1CCCN(Cc2cn(Cc3ccccc3)nc2-c2cc3ccccc3o2)C1 (stereo unspecified),?,.,18.4µM,.,?,?
Cc1ccc(-n2nc3c(=O)n(CC(=O)NCCCc4ccccc4)nc(C)c3c2C)cc1,.,.,23µM,.,?,.
CSCCC(NC(=O)COc1ccccc1)C(=O)NCc1cccs1 (stereo unspecified),.,.,.,.,.,.
COc1cccc(-c2nc(NCc3ccccc3)c3ccccc3n2)c1,/,/,16.4µM,/,?,/
Cc1ccc(C)c(N2CCN(C(=O)C(C)n3nc(C)c4sc5ccccc5c4c3=O)CC2)c1 (stereo unspecified),/,.,.,/,.,/
Cc1ccc(S(=O)(=O)N(CC(=O)N2CCC(C)CC2)Cc2ccccc2F)cc1,.,.,?,.,?,.
Cc1cccc(-c2sc(Nc3ccccc3)n[n+]2-c2ccc(F)cc2)c1,.,/,9.2µM,.,7.31µM,.
CCCN(C(=O)NCc1noc2ccc(C)cc12)c1ccc(Cl)c(Cl)c1,/,.,?,/,?,/
CCN(CC)C(=O)c1[nH]cnc1C(=O)Nc1cccc(Cl)c1,.,.,?,.,?,.
N#Cc1ccc(NC(=S)Nc2ccccc2)cc1,.,.,15µM,.,?,.
c1ccc(CNc2nc(NCc3ccccc3)c3sccc3n2)cc1,/,/,18µM,/,23µM,-73
O=C1C2C3C=CC(C3=C3CCCCC3)C2C(=O)N1c1ccccc1 (stereo unspecified),.,.,13µM,.,?,.
c1ccc(-c2nc(-c3cccc4ccccc34)c(Nc3ccc4ccccc4c3)o2)cc1,/,.,/,/,/,/
CC(C)/C=C/CN1CCN(CCCc2ccccc2)C(CCO)C1 (stereo unspecified),.,/,?,.,?,.
Cc1oc(-c2ccccc2F)nc1CS(=O)(=O)CC(=O)N1CCN(c2ccc(Cl)cc2)CC1,/,.,20.6µM,/,25.9µM,/
O=C(Nc1ccc(N2CCOCC2)cc1)c1cc2c(s1)CCCCC2,.,.,20.6µM,.,23.1µM,-80.3
CCOC(=O)c1c(C)oc2nc(C)nc(NCCCN3CCN(c4ccccc4OC)CC3)c12,/,.,23.1µM,/,?,/
N#C/C(=C/c1cn(-c2ccccc2)nc1-c1cccc(S(=O)(=O)N2CCOCC2)c1)C(=O)NCc1ccco1,.,.,?,.,.,.
CCc1ccccc1NC(=O)NCc1ccc2c(c1)CCN2C(=O)c1ccccc1,/,.,23.1µM,/,?,/
COc1ccc(N2CCN(C(=O)CCNC(=O)Cn3ccc4ccccc4c3=O)CC2)cc1,.,.,.,.,.,.
COC(=O)c1cc(C(=O)N2CCN(c3cccc(C)c3C)CC2)cc([N+](=O)[O-])c1,?,.,2.6µM,.,5.8µM,.
